# Calls of active or inactive are those of the source. A call without a number means that no potency is given here. Unless noted, calls come from the whole dose curve; as a rule, active = well fitted curve in the direction sought with a large enough effect in the repeat runs; inconclusive = weak or mixed curves; inactive = no such curve, though single readings can be large; an effect the other way counts as inactive or inconclusive.
# How the values were obtained:
# [1] = qHTS assay to identify small molecule antagonists of the thyroid receptor (TR) signaling pathway - cell viability counter screen (AID 743064); note: nearly all actives have a fitted effect of over 50% in size; note: potency is the fitted concentration of half-maximal effect
# Method in brief: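 Fluorescence from CellTiter-Fluor, added after 23.5 h exposure at 37 °C, reported viability of GH3.TRE-Luc cells co-treated with compound and 1 nM T3. Measured in the same wells as the luciferase TR readout.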
# [2] = qHTS assay to identify small molecule antagonists of the thyroid receptor (TR) signaling pathway (AID 743065); note: nearly all actives have a fitted effect of over 55% in size; note: potency is the fitted concentration of half-maximal effect
# Method in brief: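 GH3.TRE-Luc rat pituitary cells (two TREs driving luciferase) were dosed with compound, then stimulated with 1 nM T3 (final) for 23.5 h at 37 C. ONE-Glo luminescence was the read-out, with CellTiter-Fluor fluorescence as the cytotoxicity counter-screen.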
# [3] = test system: thyroid hormone receptor (rat, GH3 cells); experiment: qHTS assay to identify small molecule agonists of the thyroid receptor (TR) signaling pathway (AID 743066; calls by dose curve)
# [4] = molecular target: Estrogen receptor (Homo sapiens) (UniProt P03372); experiment: qHTS assay to identify small molecule antagonists of the estrogen receptor alpha (ER-alpha) signaling pathway (AID 743069; active = well fitted curve in the direction sought with a large enough effect in the signal ratio in the repeat runs, not every such curve was filed as active; inconclusive = weak or mixed curves, or effect the other way; inactive = no such curve, though single readings can be large or run the other way; the % refers to the signal ratio; note: potency is the fitted concentration of half-maximal effect)
# Method in brief: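 In this cell-based reporter format, GripTite HEK293 cells harbouring ER-alpha-UAS-bla were grown overnight with 2% charcoal-stripped FBS, dosed with DMSO-dissolved compounds, then challenged with 17beta-estradiol. After 18 hr at 37C, beta-lactamase activity was detected by FRET fluorescence.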
# [5] = qHTS assay to identify small molecule antagonists of the estrogen receptor alpha (ER-alpha) signaling pathway - cell viability counter screen (AID 743074; calls by dose curve; note: nearly all actives have a fitted effect of over 45% in size)
# [6] = molecular target: Estrogen receptor (Homo sapiens) (UniProt P03372); experiment: qHTS assay to identify small molecule agonists of the estrogen receptor alpha (ER-alpha) signaling pathway (AID 743075; calls by dose curve)
# [7] = molecular target: Estrogen receptor (Homo sapiens) (UniProt P03372); experiment: qHTS assay to identify small molecule agonists of the estrogen receptor alpha (ER-alpha) signaling pathway using the BG1 cell line (AID 743079); note: nearly all actives have a fitted effect of over 20% in size; note: potency is the fitted concentration of half-maximal effect
# [8] = qHTS assay to identify small molecule antagonists of the estrogen receptor alpha (ER-alpha) signaling pathway using the BG1 cell line (AID 743080; calls by dose curve; note: nearly all actives have a fitted effect of over 25% in size; note: potency is the fitted concentration of half-maximal effect)
# Method in brief: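 Antagonist mode: compounds in DMSO were pinned onto BG1-Luc-4E2 cells alongside 17beta-estradiol agonist, incubated 21.5 h, and ERE-driven luciferase measured with ONE-Glo. Cytotoxicity was multiplexed using CellTiter-Fluor fluorescence.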
# [9] = qHTS assay to identify small molecule antagonists of the estrogen receptor alpha (ER-alpha) signaling pathway using the BG1 cell line - cell viability counter screen (AID 743081);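 note: compound given together with 17beta-estradiol as the ER stimulus; series mostly up to about 70 µM; nearly all actives have a fitted effect of over 45% in size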
# Aromatase (Homo sapiens) = Aromatase (Homo sapiens) (UniProt P11511); experiment: qHTS assay to identify aromatase inhibitors (AID 743083); note: series mostly up to about 70 µM; nearly all actives have a fitted effect of over 55% in size
# [10] = qHTS assay to identify aromatase inhibitors - cell viability counter screen (AID 743084);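 note: cells stimulated with testosterone during compound exposure; nearly all actives have a fitted effect of over 55% in size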
# [11] = molecular target: Aryl hydrocarbon receptor (Homo sapiens) (UniProt P35869); experiment: qHTS assay to identify small molecule that activate the aryl hydrocarbon receptor (AhR) signaling pathway (AID 743085); note: nearly all actives have a fitted effect of over 15% in size; note: potency is the fitted concentration of half-maximal effect;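 for activation: HG2L7.5c1 human HepG2 liver cells with stably integrated DRE-driven firefly reporter; series mostly up to about 70 µM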
# Method in brief: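 Cell line HG2L7.5c1 (human hepatoma, 20× DRE-luc). Plated, 5 h 37C, compound/DMSO added, 24 h 37C. CellTiter-Fluor 30 min 37C → fluorescence; then ONE-Glo 30 min RT → luminescence.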
# [12] = molecular target: Peroxisome proliferator-activated receptor gamma (Homo sapiens) (UniProt P37231); experiment: qHTS assay to identify small molecule agonists of the peroxisome proliferator-activated receptor gamma (PPARg) signaling pathway (AID 743094; active = well fitted activation curve with a large enough effect in the signal ratio in the repeat runs, not every such curve was filed as active; inconclusive = weak or mixed curves, or effect the other way; inactive = no such curve, though single readings can be large or run the other way; the % refers to the signal ratio)
# Method in brief: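 Reporter activation was scored by fluorescence of cleaved LiveBLAzer B/G substrate (1 h, room temperature) in PPARg-bla HEK293H cells previously treated 17 h at 37C with DMSO-dissolved compounds.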
# [13] = qHTS assay to identify small molecule that activate the aryl hydrocarbon receptor (AhR) signaling pathway - cell viability counter screen (AID 743086);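 note: HepG2 liver cells carrying the AhR DRE luciferase reporter; series mostly up to about 70 µM; nearly all actives have a fitted effect of over 45% in size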
# Method in brief: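 HepG2-AhR-luc (HG2L7.5c1) cells, 4000/well, treated 24 h at 37 C with compound; viability measured as CellTiter-Fluor fluorescence after 30 min in the same wells as the luciferase read.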
# [14] = qHTS assay to identify small molecule agonists of the peroxisome proliferator-activated receptor delta (PPARd) signaling pathway - cell viability counter screen (AID 743211); note: nearly all actives have a fitted effect of over 55% in size; note: potency is the fitted concentration of half-maximal effect
# Method in brief: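 HEK293H PPARd-bla, 3000 cells/well; 5 h preincubation 37C/5% CO2; cpd in DMSO, 17 h 37C; B/G FRET substrate 2 h RT; CellTiter-Glo 30 min RT, luminescence.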
# [15] = molecular target: Peroxisome proliferator-activated receptor gamma (Homo sapiens) (UniProt P37231); experiment: qHTS assay to identify small molecule antagonists of the peroxisome proliferator-activated receptor gamma (PPARg) signaling pathway (AID 743191; calls by dose curve; note: series mostly up to about 63 µM; nearly all actives have a fitted effect of over 30% in size)
# Method in brief: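 GeneBLAzer PPARg UAS-bla HEK293H cells, 5 h post-plating, exposed to compounds 17 h at 37C. LiveBLAzer B/G FRET substrate added for 1 h at room temperature; beta-lactamase reporter read by fluorescence intensity.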
# [16] = qHTS assay to identify small molecule antagonists of the peroxisome proliferator-activated receptor gamma (PPARg) signaling pathway - cell viability counter screen (AID 743194); note: nearly all actives have a fitted effect of over 55% in size
# Method in brief: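 Cytotoxicity counter screen in PPARg-bla HEK293H cells, same wells as reporter assay. Compounds plus 50 nM rosiglitazone (final) for 17 h at 37 C, then viability read by CellTiter-Glo luminescence.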
# [17] = qHTS assay for small molecule agonists of the antioxidant response element (ARE) signaling pathway - cell viability counter screen (AID 743203; calls by dose curve; note: nearly all actives have a fitted effect of over 55% in size)
# Method in brief: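 Viability counter screen: stably transfected ARE-bla HepG2 line, 16 hrs compound exposure at 37C/5% CO2, ATP-based CellTiter-Glo luminescence measured in the reporter wells.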
# [18] = molecular target: Peroxisome proliferator-activated receptor delta (Homo sapiens) (UniProt Q03181); experiment: qHTS assay to identify small molecule agonists of the peroxisome proliferator-activated receptor delta (PPARd) signaling pathway (AID 743212; calls by dose curve)
# Method in brief: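 Tox21 library screened in GeneBLAzer PPARd UAS-bla HEK293H cells. After compound treatment at 37 C, a FRET-based beta-lactamase substrate was applied for 2 h and fluorescence recorded.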
# Sequence of Estrogen receptor (Homo sapiens) (P03372 whole entry, looked up): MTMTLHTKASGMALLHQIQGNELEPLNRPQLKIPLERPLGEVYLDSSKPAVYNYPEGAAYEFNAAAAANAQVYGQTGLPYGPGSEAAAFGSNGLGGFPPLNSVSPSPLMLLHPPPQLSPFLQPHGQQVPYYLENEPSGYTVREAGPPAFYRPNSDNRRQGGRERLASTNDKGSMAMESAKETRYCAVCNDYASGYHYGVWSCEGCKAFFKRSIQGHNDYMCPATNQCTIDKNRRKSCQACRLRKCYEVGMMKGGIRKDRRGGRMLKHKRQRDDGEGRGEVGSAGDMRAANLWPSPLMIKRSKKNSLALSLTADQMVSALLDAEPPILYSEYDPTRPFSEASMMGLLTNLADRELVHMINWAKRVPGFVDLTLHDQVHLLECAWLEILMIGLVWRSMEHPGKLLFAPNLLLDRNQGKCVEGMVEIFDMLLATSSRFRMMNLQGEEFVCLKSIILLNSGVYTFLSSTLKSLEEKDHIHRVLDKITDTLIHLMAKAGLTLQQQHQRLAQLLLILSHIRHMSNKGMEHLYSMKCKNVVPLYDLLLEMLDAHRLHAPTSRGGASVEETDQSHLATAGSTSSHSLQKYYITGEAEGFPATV
# Sequence of Aromatase (Homo sapiens) (P11511 whole entry, looked up): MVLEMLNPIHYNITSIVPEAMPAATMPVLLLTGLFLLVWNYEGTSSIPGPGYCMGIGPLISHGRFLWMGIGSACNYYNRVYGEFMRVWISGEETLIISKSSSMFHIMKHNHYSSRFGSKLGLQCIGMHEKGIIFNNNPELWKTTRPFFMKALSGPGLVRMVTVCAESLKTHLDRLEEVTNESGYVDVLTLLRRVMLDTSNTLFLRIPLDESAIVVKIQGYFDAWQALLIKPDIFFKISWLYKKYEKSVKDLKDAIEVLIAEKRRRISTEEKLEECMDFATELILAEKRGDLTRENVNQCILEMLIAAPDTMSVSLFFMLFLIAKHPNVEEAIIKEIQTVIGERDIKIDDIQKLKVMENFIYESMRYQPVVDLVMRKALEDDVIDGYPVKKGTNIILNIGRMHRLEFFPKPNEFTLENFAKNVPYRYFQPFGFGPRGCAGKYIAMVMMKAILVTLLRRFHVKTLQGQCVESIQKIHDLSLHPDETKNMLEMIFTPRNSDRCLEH
# Sequence of Aryl hydrocarbon receptor (Homo sapiens) (P35869 whole entry, looked up): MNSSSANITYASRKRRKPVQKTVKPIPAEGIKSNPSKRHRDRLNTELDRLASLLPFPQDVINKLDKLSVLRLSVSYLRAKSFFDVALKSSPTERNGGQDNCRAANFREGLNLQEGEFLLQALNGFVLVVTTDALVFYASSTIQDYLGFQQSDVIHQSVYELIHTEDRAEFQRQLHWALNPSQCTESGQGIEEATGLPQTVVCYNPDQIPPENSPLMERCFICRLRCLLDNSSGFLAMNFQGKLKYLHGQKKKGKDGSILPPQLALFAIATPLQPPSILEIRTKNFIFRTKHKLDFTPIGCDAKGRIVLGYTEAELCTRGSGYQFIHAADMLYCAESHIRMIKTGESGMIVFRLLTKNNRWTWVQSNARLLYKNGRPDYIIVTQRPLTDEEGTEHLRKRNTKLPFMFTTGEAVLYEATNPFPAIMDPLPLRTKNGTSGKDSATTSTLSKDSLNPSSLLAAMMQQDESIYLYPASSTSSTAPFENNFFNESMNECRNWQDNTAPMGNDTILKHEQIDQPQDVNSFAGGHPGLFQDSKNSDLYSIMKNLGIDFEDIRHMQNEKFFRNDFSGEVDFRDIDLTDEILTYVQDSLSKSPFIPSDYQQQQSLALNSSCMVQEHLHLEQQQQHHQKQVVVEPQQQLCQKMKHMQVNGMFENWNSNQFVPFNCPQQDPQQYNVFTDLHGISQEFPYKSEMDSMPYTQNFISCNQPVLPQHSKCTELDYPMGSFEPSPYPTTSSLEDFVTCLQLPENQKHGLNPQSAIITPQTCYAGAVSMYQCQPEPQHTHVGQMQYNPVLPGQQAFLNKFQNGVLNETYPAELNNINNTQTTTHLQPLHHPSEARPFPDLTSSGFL
# Sequence of Peroxisome proliferator-activated receptor gamma (Homo sapiens) (P37231 whole entry, looked up): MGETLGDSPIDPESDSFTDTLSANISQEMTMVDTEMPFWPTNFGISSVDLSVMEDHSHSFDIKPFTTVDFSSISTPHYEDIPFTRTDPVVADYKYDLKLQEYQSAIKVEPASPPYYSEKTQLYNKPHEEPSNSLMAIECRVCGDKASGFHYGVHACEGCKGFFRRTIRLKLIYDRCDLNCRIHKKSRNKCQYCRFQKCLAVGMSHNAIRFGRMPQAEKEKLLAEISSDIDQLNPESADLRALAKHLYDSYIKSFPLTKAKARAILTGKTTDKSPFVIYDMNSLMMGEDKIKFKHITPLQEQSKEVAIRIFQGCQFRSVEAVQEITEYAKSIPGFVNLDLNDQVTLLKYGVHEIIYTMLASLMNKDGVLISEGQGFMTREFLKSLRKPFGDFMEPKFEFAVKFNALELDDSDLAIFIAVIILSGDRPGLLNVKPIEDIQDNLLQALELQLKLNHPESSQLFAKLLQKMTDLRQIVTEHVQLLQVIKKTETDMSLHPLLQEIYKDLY
# Sequence of Peroxisome proliferator-activated receptor delta (Homo sapiens) (Q03181 whole entry, looked up): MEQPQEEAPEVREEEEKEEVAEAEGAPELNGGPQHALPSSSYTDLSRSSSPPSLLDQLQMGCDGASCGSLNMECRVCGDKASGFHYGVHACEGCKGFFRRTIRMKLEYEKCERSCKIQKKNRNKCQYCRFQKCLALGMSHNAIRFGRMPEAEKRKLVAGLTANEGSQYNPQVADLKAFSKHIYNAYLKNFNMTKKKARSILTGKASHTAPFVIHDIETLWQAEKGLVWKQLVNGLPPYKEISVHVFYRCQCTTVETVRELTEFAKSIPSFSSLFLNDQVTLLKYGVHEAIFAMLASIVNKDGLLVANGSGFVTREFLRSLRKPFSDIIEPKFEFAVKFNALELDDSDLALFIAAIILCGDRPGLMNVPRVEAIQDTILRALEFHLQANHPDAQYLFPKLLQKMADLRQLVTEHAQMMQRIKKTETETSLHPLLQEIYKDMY
SMILES,Potency [1],Potency [2],Potency [3],Potency [4],Potency [5],Potency [6],Potency [7],Potency [8],Potency [9],Potency (Aromatase (Homo sapiens)),Potency [10],Potency [11],Potency [12],Potency [13],Potency [14],Potency [15],Potency [16],Potency [17],outcome [18]
CC(=O)OCC(=O)[C@@]1(O)CC[C@H]2[C@@H]3CCC4=CC(=O)CC[C@]4(C)C3=CC[C@@]21C,inactive,inactive,inactive,inactive,inactive,inactive,29.8 µM (active),inactive,inactive,inactive,inactive,inactive,inactive,–,–,–,–,–,–
CCCOC(=O)c1ccccc1O,inactive,inactive,inactive,inactive,inactive,inactive,inactive,inactive,–,inactive,inactive,inactive,–,inactive,–,–,–,–,–
O=C(O)CCCC/C=C(\c1ccccc1)c1cccnc1,inactive,inactive,inactive,inactive,inactive,inactive,inactive,inactive,inactive,inactive,inactive,inactive,inactive,–,–,–,–,–,–
CCCCCCCC/C=C\CCCCCCCC(=O)N(CCO)CCO,54.3 µM (active),68.3 µM (active),inactive,21.8 µM [inconclusive] (active),inactive,inactive,–,54.3 µM (active),–,inactive,inactive,inactive,–,inactive,43.5 µM (active),–,–,–,–
Nc1nc(NC2CC2)c2ncn([C@@H]3C=C[C@@H](CO)C3)c2n1,inactive,inactive,inactive,inactive,inactive,inactive,2.66 µM (active),–,inactive,inactive,inactive,8.41 µM (active),inactive,inactive,–,–,–,–,–
COC(=O)C(CN)c1c[nH]c2ccc(OC)cc12 (stereo not given),inactive,inactive,inactive,inactive,inactive,inactive,inactive,inactive,inactive,inactive,inactive,–,inactive,inactive,–,–,–,–,–
O=C[C@H](O)[C@@H](O)[C@@H](O)[C@H](O)CO,inactive,inactive,inactive,–,inactive,inactive,inactive,inactive,inactive,inactive,inactive,inactive,inactive,inactive,–,–,–,–,–
O=C1OC(=O)c2cc(-c3ccc4c(c3)C(=O)OC4=O)ccc21,inactive,inactive,inactive,inactive,–,inactive,inactive,inactive,inactive,inactive,inactive,inactive,inactive,inactive,–,inactive,inactive,inactive,–
CC(C)(C)C(=O)OCC(=O)[C@H]1CC[C@H]2[C@@H]3CCC4=CC(=O)CC[C@]4(C)[C@H]3CC[C@]12C,inactive,inactive,inactive,inactive,inactive,inactive,–,inactive,inactive,inactive,inactive,inactive,inactive,–,–,–,–,–,–
CC(=O)N[C@@H](C=O)[C@H](O)[C@H](O)[C@@H](O)CO,inactive,inactive,inactive,–,inactive,inactive,inactive,inactive,inactive,inactive,inactive,inactive,inactive,inactive,–,–,–,–,–
C=CC1=C(C(=O)O)N2C(=O)[C@@H](NC(=O)/C(=N\O)c3csc(N)n3)[C@H]2SC1 (stereo in doubt),inactive,inactive,inactive,–,inactive,inactive,inactive,inactive,inactive,inactive,inactive,inactive,inactive,inactive,–,–,–,–,–
CC1(C)CCC(NC(=O)[C@@H](N)CCC(=O)O)CC1,inactive,inactive,inactive,inactive,inactive,inactive,inactive,inactive,inactive,inactive,inactive,inactive,inactive,–,–,–,–,–,–
NCCCC[C@H](NC(=O)[C@@H]1CCCN1C(=O)[C@@H]1CSSC[C@H](N)C(=O)N[C@@H](Cc2ccc(O)cc2)C(=O)N[C@@H](Cc2ccccc2)C(=O)N[C@@H](CCC(N)=O)C(=O)N[C@@H](CC(N)=O)C(=O)N1)C(=O)NCC(N)=O,inactive,inactive,inactive,–,inactive,inactive,inactive,inactive,inactive,inactive,inactive,inactive,inactive,inactive,–,–,–,–,–
O=C(O)Cc1nn(Cc2ccc(Br)cc2F)c(=O)c2ccccc12,inactive,inactive,inactive,inactive,inactive,inactive,inactive,inactive,inactive,inactive,inactive,inactive,inactive,inactive,–,–,–,–,–
O=C(N[C@H](CO)[C@H](O)c1ccc([N+](=O)[O-])cc1)C(Cl)Cl,inactive,inactive,inactive,inactive,inactive,inactive,inactive,inactive,inactive,inactive,inactive,inactive,inactive,inactive,inactive,–,–,inactive,inactive

# — PubChem BioAssay (Tox21)
